Each structure is given as a SMILES string. Results filed as inconclusive are left out. The source made the active and inactive calls. Unless noted, the limit is not given here; nearly all actives have AC50 up to about 30 µM.

The nature of assay [1]: growth inhibition of DIPG glioma cells, dose response, cell-based, SU-DIPG-XIII, MIPE4.0, CellTiter-Glo, qHTS (AID 1347061; cut-off not given, nearly all actives have AC50 up to about 37 µM;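 also: cells exposed to compound for 48 hours before readout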). Particulars: SU-DIPG-XIII viability, CellTiter-Glo ATP luminescence. On the technique in general: In ATP-based viability assays light output follows the ATP content of the culture.
Assay [2] can be described thus: growth inhibition of DIPG glioma cells, dose response, cell-based, JHH-DIPG-1, MIPE4.0, CellTiter-Glo, qHTS (AID 1347062; cut-off not given, nearly all actives have AC50 up to about 27 µM;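 as to AC50: cells exposed to compound for two days before readout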). To be noted: JHH-DIPG-1 viability, CellTiter-Glo ATP luminescence.
A short description of assay [3]: growth inhibition of DIPG glioma cells, dose response, cell-based, SU-DIPG-IV, MIPE4.0, CellTiter-Glo, qHTS (AID 1347063).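 Also: compound exposure lasted 48 hours before the viability readout.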 Particulars: SU-DIPG-IV viability, CellTiter-Glo ATP luminescence.
Assay [4] in a line: SU-DIPG-VI glioma cell viability, MIPE4.0 library, CellTiter-Glo luminescence, qHTS (AID 1347066).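 Also: cells exposed to compound for 48 hours before readout.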 To be noted: CellTiter-Glo ATP luminescence.
Assay [5] can be described thus: viability loss in pontine glioma line – cell-based, SU-DIPG-XXV, MIPE5.0, CellTiter-Glo, qHTS, dose response (AID 1347065; cut-off not given, nearly all actives have AC50 up to about 26 µM;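 also: cells exposed to compound for 48 hours before ATP readout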). Particulars: CellTiter-Glo ATP luminescence.
Assay [6] in a line: JHH-DIPG-1 glioma cell viability, MIPE5.0 library, CellTiter-Glo luminescence, qHTS (AID 1347067; cut-off not given, nearly all actives have AC50 up to about 26 µM;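 also: cells exposed to compound for 48 hours before readout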). Particulars: JHH-DIPG-1 glioma viability, CellTiter-Glo ATP luminescence.
Assay [7] in a line: SU-DIPG-XXV glioma cell viability, MIPE5.0 library, qHTS (AID 1347068; cut-off not given, nearly all actives have IC50 up to about 30 µM). Background: Quantitative high-throughput screening tests each substance at several concentrations.

`NC1CCC(Nc2nc(Nc3ccc(C(=O)N4CCCCC4)cc3)c3ncn(-c4cccc(F)c4)c3n2)CC1` (stereo unspecified): the molecule was called inactive in assay [1], in assay [2], in assay [3] and in assay [4].

Take `CC(C)C(=O)Oc1ccc(CO)cc1[C@H](CCN(C(C)C)C(C)C)c1ccccc1`: the result in assay [1], in assay [2], in assay [3] and in assay [4] was inactive.

For orientation: AC50 means the concentration giving half of the maximal activity seen. In the case of `C[C@H](NCc1ccc2c(c1)nc(NC(=O)c1ccc(-c3cn[nH]c3)s1)n2CCc1ccccc1)C(C)(C)C`, the AC50 in assay [1] was 2.96 µM (active); in assay [2], 1.05 µM (active); in assay [3], 1.32 µM (active); in assay [4], 5.26 µM (active).

Consider `CCC(C)CCCCC(=O)N[C@@H](CCN)C(=O)NC(C(=O)N[C@H](CCN)C(=O)N[C@@H]1CCNC(=O)C([C@@H](C)O)NC(=O)[C@@H](CCN)NC(=O)[C@@H](CCN)NC(=O)[C@@H](CC(C)C)NC(=O)[C@H](Cc2ccccc2)NC(=O)[C@H](CCN)NC1=O)[C@@H](C)O` (stereo partly specified), for which the outcome in assay [1], in assay [2], in assay [3], in assay [5], in assay [4] and in assay [6] was inactive. The molecule was classed as inactive in assay [7].

`c1nc2nc(Nc3ccc(N4CCOCC4)cc3)nc(NC3CCCCC3)c2[nH]1`: the AC50 in assay [1] is 9.35 µM (active); in assay [2] it was 16.6 µM (active); in assay [3] it was 14.8 µM (active); in assay [5], 2.09 µM (active); in assay [4], 8.33 µM (active); in assay [6], 5.9 µM (active). Also, the molecule was called inactive in assay [7].

On to `COc1ccc2cc([S+]([O-])Cc3ncc(C)c(OC)c3C)nc2c1`, for which the molecule was called inactive in assay [1], in assay [2], in assay [3] and in assay [4].

`CC[C@H]1OC(=O)[C@H](C)[C@@H](O[C@H]2C[C@@](C)(OC)[C@@H](O)[C@H](C)O2)[C@H](C)[C@@H](O[C@@H]2O[C@@H](C)C[C@H](N(C)C)[C@H]2O)[C@](C)(O)C[C@@H](C)C(=O)[C@H](C)[C@@H](O)[C@]1(C)O`: the outcome in assay [1], in assay [2], in assay [3] and in assay [4] was inactive.

As to `CCC[C@H]1C[C@H](C(=O)N[C@@H]([C@@H]2O[C@@H](SC)[C@@H](O)[C@@H](O)[C@H]2O)[C@H](C)Cl)N(C)C1`, the result in assay [1], in assay [2], in assay [3] and in assay [4] was inactive.

For the molecule `O=C(O)[C@H]1O[C@H](Oc2cc3oc(-c4ccccc4)cc(=O)c3c(O)c2O)[C@H](O)[C@@H](O)[C@@H]1O`, the outcome in assay [1], in assay [2], in assay [3] and in assay [4] was inactive.

With `C1=C/COCc2cc(ccc2OCCN2CCCC2)Nc2nccc(n2)-c2cccc(c2)OCC/1`, the AC50 in assay [1] is 14.8 µM (active); in assay [2], 4.18 µM (active); in assay [3] it was 2.35 µM (active); in assay [4] it was 5.26 µM (active).

In the case of `Nc1n[nH]c2nnc(-c3c(-c4ccccc4)nn4ccccc34)cc12`, the AC50 in assay [1] was 20.9 µM (active); in assay [2], 20.9 µM (active); in assay [3] it was 0.209 µM (active); in assay [4] it was 2.96 µM (active). The call in assay [5], in assay [6] and in assay [7] was inactive.

Consider `CN(N=O)C(=O)N[C@H]1C(O)OC(CO)[C@@H](O)[C@@H]1O` (stereo partly specified), for which the call in assay [1], in assay [2], in assay [3] and in assay [4] was inactive.

Take `Cc1nnc(C(C)C)n1C1C[C@H]2CC[C@@H](C1)N2CC[C@H](NC(=O)C1CCC(F)(F)CC1)c1ccccc1` (stereo partly specified): the molecule was called inactive in assay [1], in assay [2], in assay [3] and in assay [4].
